# Data taken from PubChem BioAssay AID1845224 (National Center for Advancing Translational Sciences (NCATS), 2023).
# Results filed as inconclusive are left out. Entries that show only a call come without a potency. Activity calls are given as the source filed them. Calls follow the shape of the dose curve; as a rule, active = well fitted curve in the direction sought with a large enough effect; inconclusive = small, poorly fitted or top-dose-only effect, or another doubt; inactive = no such curve, though single readings can be large or run the other way.
# System: NanoLuc luciferase (engineered Oplophorus gracilirostris luciferase)
# Assay: Confirmatory Nanoluciferase (NLuc) qHTS assay for identification of artifact compounds.
# Conditions: secreted NLuc in S16 cell medium, luminescence, 5 min; series mostly up to 39 µM
# Procedure, shortened: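 Conditioned medium from NLuc-expressing S16 cells (diluted 1:55) was incubated with compounds for 15 min at room temperature. Nano-Glo substrate (1:100) was then added, and luminescence was read after 5 min.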
# Potency is read from the fitted curve at half-maximal effect.
row,Structure (SMILES),Potency
1,COc1ccccc1CNC(=O)c1nn(-c2ccc(C)cc2)c(=O)c2c1c1ccccc1n2C,inactive
2,C[C@H](CCC(=O)O)[C@H]1CC[C@H]2[C@@H]3CC[C@@H]4C[C@H](O)CC[C@]4(C)[C@H]3CC[C@]12C,inactive
3,Cc1ccc(NC(=O)Cn2c(=O)n(CCC(=O)NCCc3ccccc3)c(=O)c3ccccc32)cc1,inactive
4,CCOc1ccccc1-n1nnc(-c2nc(-c3ccccc3)no2)c1N,inactive
5,OC[C@H]1O[C@@H](O[C@@H]2OC=C[C@H]3[C@H](O)[C@@H]4O[C@]4(CO)[C@@H]23)[C@H](O)[C@@H](O)[C@@H]1O,inactive
6,COc1cc(O)c2c(c1)O[C@H](c1ccccc1)CC2=O,inactive
7,CCCN(CCC)CCNC(=O)CN1C(=O)COc2ccc(S(=O)(=O)N3CCC(C)CC3)cc21,inactive
8,Cc1ccc(C(=O)Nc2onc3c2CCCC3)cc1,inactive
9,CCCN(C(=O)Cc1c(C(=O)O)[nH]c2ccc(Cl)cc12)c1ccc(OCC)cc1,inactive
10,COc1ccc(CNC(=O)C(=O)NCC(c2ccco2)S(=O)(=O)c2ccc(C)cc2)cc1 (stereo unspecified),inactive
11,CCSc1ncc(Cl)c(C(=O)Nc2c(C(=O)Nc3cccc(C)c3)oc3ccccc23)n1,inactive
12,CCOC(=O)N1CCN(S(=O)(=O)N2CCCC(C(=O)NCc3cccc(OC)c3)C2)CC1 (stereo unspecified),inactive
13,Cc1ccc(S(=O)(=O)N2CCN(c3nc(-c4cccs4)nc4cccnc34)CC2)cc1,inactive
14,COc1ccc(CCNC(=O)Cn2cc(C(=O)c3ccc(F)cc3)c(=O)c3ccc(C)nc32)cc1OC,inactive
15,COC(=O)CCC(C)C1CCC2C3CC[C@H]4CC(O)CC[C@@]4(C)C3CC(O)[C@]12C (stereo partly specified),inactive
16,CCOC(=O)c1ccc(N2C(=O)c3n[nH]c(-c4ccco4)c3C2c2ccc(F)cc2)cc1 (stereo unspecified),inactive

row,Structure (SMILES),Potency
1,Cc1ccc(N2CC(NC(=O)C(=O)c3c[nH]c4ccccc34)CC2=O)cc1 (stereo unspecified),inactive
2,COc1ccc(NC(=O)c2cnn3c(-c4ccccc4)cc(C)nc23)cc1,inactive
3,O=C(Nc1ccc(-c2nc3ccccc3[nH]2)cc1)c1ccc(Cl)c(Cl)c1,inactive
4,Cc1c(NC(=O)C(C)(C)C)cccc1-c1nc2ccccc2s1,inactive
5,CCOc1ccc(CCNC(=O)c2cnc3c(-c4ccccc4)c(C)nn3c2C)cc1OCC,inactive
6,C[C@@H]1O[C@@H](O[C@@H]2[C@@H](O)[C@H](OCCc3ccc(O)c(O)c3)O[C@H](CO[C@@H]3O[C@H](CO)[C@@H](O)[C@H](O)[C@H]3O)[C@H]2OC(=O)/C=C/c2ccc(O)c(O)c2)[C@H](O)[C@H](O)[C@H]1O,inactive
7,O=C1NC(=O)/C(=C/c2cccn2-c2ccc(P(=O)(O)O)cc2)N1,inactive
8,CC1CCN(c2ccc(-c3nc(C(C)C)no3)cc2[N+](=O)[O-])CC1,inactive
9,C[C@]12C[C@H](O)[C@H]3[C@@H](CCC4=CC(=O)CC[C@@]43C)[C@@H]1CC[C@@H]2C(=O)CO,inactive
10,CC(=O)N1CCC(N(Cc2ccco2)C(=O)Nc2ccc(C)c(Cl)c2)CC1,inactive
11,Cc1ccc(C(=O)Nc2nc(-c3ccccc3)ns2)cc1,inactive
12,O=C(Nc1ccc(Br)cc1)c1cccc(C(=O)Nc2ccc(Br)cc2)c1,inactive
13,O=C(Oc1ccccc1Cl)c1cc(-c2ccc3c(c2)OCCO3)on1,1540 nM (active)
14,O=C(O)c1cc(F)c(S(=O)(=O)N2CCN(S(=O)(=O)c3ccc4c(c3)OCCO4)CC2)cc1F,inactive
15,CCCS(=O)(=O)N1CC(=O)N(c2cc(C)cc(C)c2)C(C)(C(=O)NC2CCCCCC2)C1 (stereo unspecified),inactive
